Compound activity deposited in PubChem BioAssay by several laboratories.
A selection: hits, their analogues and other compounds. The true share with any hit is near 3.6%.
MazF activator: activators of E. coli MazEF toxin-antitoxin RNase, primary screen, biochemical, fluorescence, uHTS. FAM/BHQ RNA-DNA oligo cleavage fluorescence, 5 h. activation, % at 20 µM. 350,000 compounds, 0.32% hits. AID 504720, 2011; in the data active = activation above about 50%
BoNT A protease: BoNT/A light chain protease inhibitors, primary screen, biochemical, flow cytometry, MLPCN library; multiplex microsphere protease substrate cleavage; inhibition, % at 10 µM; 360,000 compounds, 0.17% hits; also: plate controls were buffer without enzyme for full effect and enzyme alone for no effect
Anthrax LF prot: Bacillus anthracis LF protease inhibitors, primary screen, biochemical, multiplex microsphere, MLPCN library. inhibition, % at 10 µM. multiplex microsphere protease cleavage assay. 360,000 compounds, 0.12% hits. AID 588501, 2011; also: plate controls were buffer without enzyme for full effect and enzyme alone for no effect
Target sequence (P15917 whole entry, looked up): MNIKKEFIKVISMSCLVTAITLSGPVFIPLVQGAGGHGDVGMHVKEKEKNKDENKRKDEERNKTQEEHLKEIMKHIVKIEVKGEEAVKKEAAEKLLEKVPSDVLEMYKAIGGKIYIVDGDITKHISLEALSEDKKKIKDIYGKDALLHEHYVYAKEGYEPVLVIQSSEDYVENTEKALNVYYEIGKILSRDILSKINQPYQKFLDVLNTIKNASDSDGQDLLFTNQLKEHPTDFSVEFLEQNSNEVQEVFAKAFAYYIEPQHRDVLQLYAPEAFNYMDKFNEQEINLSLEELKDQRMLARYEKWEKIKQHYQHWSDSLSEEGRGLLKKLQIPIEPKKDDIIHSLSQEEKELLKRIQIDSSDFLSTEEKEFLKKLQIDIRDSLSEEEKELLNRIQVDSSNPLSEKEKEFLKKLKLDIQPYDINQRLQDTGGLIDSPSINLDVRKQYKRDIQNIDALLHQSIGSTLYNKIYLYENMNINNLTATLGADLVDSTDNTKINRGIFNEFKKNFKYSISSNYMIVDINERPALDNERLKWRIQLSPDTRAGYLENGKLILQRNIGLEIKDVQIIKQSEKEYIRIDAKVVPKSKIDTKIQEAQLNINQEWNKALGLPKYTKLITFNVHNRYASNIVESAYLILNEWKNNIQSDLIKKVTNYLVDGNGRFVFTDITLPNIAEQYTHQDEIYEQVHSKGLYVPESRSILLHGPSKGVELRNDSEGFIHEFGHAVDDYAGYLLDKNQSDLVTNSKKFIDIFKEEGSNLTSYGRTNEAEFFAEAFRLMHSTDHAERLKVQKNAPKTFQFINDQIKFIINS
BoNT F protease: BoNT/F light chain protease inhibitors, primary screen, biochemical, flow cytometry, MLPCN library; Botulinum neurotoxin type F light chain protease (Clostridium botulinum); Multiplex microsphere protease cleavage assay; inhibition, % at 10 µM; 360,000 compounds, 0.22% hits; AID 588497, 2011; in the data active = inhibition above about 35%, passing the limit was not always enough; inconclusive = no clear call, values can overlap the other calls; also: plate controls were buffer without enzyme for full effect and enzyme alone for no effect
Bead autofluor: flagged as autofluorescent in microsphere protease counterscreen | compound autofluorescence counterscreen, microsphere flow cytometry; stronger effect = higher value | fluorescence intensity (no concentration beside the values) | 360,000 compounds, 3.1% hits; in the data active = fluorescence intensity above about 16000; inconclusive = no clear call, values can overlap the other calls
* = called active by the depositor; ? = inconclusive; · = no result given; + = active, no number. Rule as the data show it, unless noted: active = inhibition above about 30%; inconclusive = no clear call, values can overlap the other calls; inactive = below that.

SMILES | MazF activator | BoNT A protease | Anthrax LF prot | BoNT F protease | Bead autofluor
O=C(NCc1ccccc1)c1cccn(Cc2cccc(Cl)c2)c1=O | -1 | 4 | -7 | 11 | 3907
O=C(CCc1ccco1)CCc1ccco1 | 7 | 0 | 0 | 11 | 3898
CCOC(=O)COc1ccc2c(c1)C(=O)CC(C)(C)O2 | -2 | 4 | -4 | 5 | 21356*
Cc1nn(C)cc1CNC(=O)c1ccc(Br)o1 | -7 | -1 | 0 | -1 | 20359*
CCC1Oc2ccc(C)cc2N(Cc2cccc(C)c2)C1=O (stereo not given) | -11 | ? | -2 | -7 | 17288*
CCCOc1ccc(OCC(=O)c2[nH]c(C)c(C(C)=O)c2C)cc1 | -2 | 0 | 4 | -8 | 7903
COc1cc(NC(C)=O)c2ncccc2c1[N+](=O)[O-] | -5 | -3 | -2 | -40 | 2532
O=C(NC1CCCC1)C(c1ccccn1)N(C(=O)c1csnn1)C1CC1 (stereo not given) | -9 | -2 | -2 | -7 | 16748*
CCOC(=O)c1c2ccccc2[n+]([O-])n1[C@@H](C)C(N)=O | -4 | 0 | 4 | -4 | 4231
N/C(=N\OC(=O)c1cccc2ccccc12)c1cccc([N+](=O)[O-])c1 | 55* | -1 | -1 | 0 | 16600*
C=CCn1c(SCC(=O)Nc2cc(NC(C)=O)ccc2OC)nnc1-c1ccccn1 | 1 | ? | 0 | 1 | 19382*
COc1ccc(Nc2nc(N3CCCC3)c3ccccc3n2)cc1 | -5 | 1 | -1 | -1 | 2604
CSc1nnc(-c2sccc2OCc2ccccc2)n1C | 1 | -1 | 0 | -4 | 16539*
O=C1CC(c2ccccc2)CC(O)=C1C=NCCN1CCN(C(=O)Nc2ccccc2)CC1 (stereo not given) | -1 | 1 | -2 | 3 | 22422*
CCCn1c(=S)[nH]c2cc(C(=O)N3CCc4ccccc43)ccc2c1=O | 7 | -2 | -1 | -3 | 21147*
Cc1ccsc1CN(C)C(=O)CN1C(=O)NC2(CCCc3ccccc32)C1=O (stereo not given) | 7 | 0 | 0 | -3 | 3773
CCN(CC)c1ccc(/C=N/N(c2ccccc2)c2ccccc2)c(O)c1 | 1 | -1 | -16 | -32 | 7854
CCCCOC(=O)C1=C(C)Nc2ncnn2C1c1ccc(OC)c(OC)c1OC (stereo not given) | -1 | -2 | -2 | -3 | 23980*
O=C(Nc1nccs1)c1cc2sccc2n1Cc1ccc(F)cc1 | 0 | ? | 1 | -3 | 16836*
C/C(=N\NC(=O)c1nnn(-c2nonc2N)c1CN1CCC(C)CC1)c1ccc(Br)cc1 | 8 | 0 | 2 | -1 | 3328
CCOC(=O)c1cc(OC(=O)c2cccc([N+](=O)[O-])c2)n(-c2ccccc2)n1 | -5 | ? | 0 | -3 | 17208*
CC(C)Cn1c(CCNC(=O)c2ccco2)nc2ccccc21 | -17 | 0 | -2 | -6 | 5523
CC(C)CCNC(=O)c1cc2c(=O)[nH]c3ccccc3c2s1 | 12 | -3 | 8 | 10 | 4346
CCCS(=O)(=O)NC(=O)C1(C)CCCN(C(=O)COCc2ccccc2)C1 (stereo not given) | · | -1 | -2 | -9 | 3747
Nc1c(C(=O)N2CCOCC2)sc(=S)n1-c1ccccc1 | 4 | -5 | 1 | -4 | 21197*
SMILES | MazF activator | BoNT A protease | Anthrax LF prot | BoNT F protease | Bead autofluor
CCCCCCNc1cc(C)oc(=O)c1C(C)=O | -8 | 0 | -2 | 0 | 2546
Oc1[nH]c2ccccc2c1N=Nc1ccc(F)cc1 | + | 0 | -2 | 6 | 2265
S=C1NCN(Cc2cccnc2)CN1 | 5 | 1 | ? | 35* | 3668
Cc1ccc(Cl)cc1N1CCN(CC(=O)Nc2ccc3[nH]c(=O)[nH]c3c2)CC1 | 3 | 1 | -3 | 0 | 19567*
CC(C)C(=O)N1CCN(c2ccc(NC(=O)c3ccc4c(c3)OCCO4)cc2Cl)CC1 | -3 | ? | -5 | 1 | 16164*
COC1=Nc2ccccc2/C=C\c2ccccc21 | 6 | -1 | -6 | -7 | 3647
CCOC(=O)C1=C(N)OC2=C(C(=O)CC(C)(C)C2)C1c1cccnc1 (stereo not given) | -1 | 1 | -2 | 0 | 22141*
O=c1[nH]cnc2c1sc(=S)n2-c1ccccc1 | 10 | 2 | -2 | 2 | 22624*
Cc1ccc(OCC(=O)NNC(=O)c2ccc(F)c(S(=O)(=O)N3CCOCC3)c2)cc1C | 12 | -1 | 2 | -3 | 3519
C=CCn1c(NCc2ccccc2)nc2ccccc21 | -4 | 1 | -7 | 3 | 6295
Cc1ccc(S(=O)(=O)N(C)C)cc1NC(=O)C(C)OC(=O)c1ccc2c(=O)n3c(nc2c1)CCC3 (stereo not given) | 4 | 0 | -4 | 3 | 8595
COc1ccc2c(c1)CC1(CN2C)C(=O)NC(=O)N(CCc2ccccc2)C1=O (stereo not given) | 5 | -1 | -6 | -12 | 5237
COc1ccc(N(Cc2cc3cccc(C)c3[nH]c2=O)S(C)(=O)=O)cc1 | 0 | -2 | -1 | -5 | 24150*
COc1ccccc1C1C=C(c2ccccc2)Nc2nnnn21 (stereo not given) | 1 | ? | 2 | 0 | 20241*
Cc1ccc2nsnc2c1S(=O)(=O)Nc1ccccc1C(=O)O | 4 | -10 | -1 | ? | 4856
CC(C)n1nc(C(=O)OCC(=O)NCCc2ccc(S(N)(=O)=O)cc2)c2ccccc2c1=O | 4 | -2 | -6 | -14 | 3764
N#C/C(=C\c1ccccn1)c1nc2ccccc2s1 | 67* | 2 | 2 | 1 | 3710
O=S1(=O)CCN(C2CCCCCC2)CC1 | -14 | 0 | 2 | 2 | 3022
CN(C)c1ccc(/C=N/NC(=O)C(O)(c2ccccc2)c2ccccc2)o1 | -4 | ? | -2 | -1 | 16827*
CC(=O)c1cccc(CN2CCC(n3nccc3NC(=O)c3ccc4c(c3)OCO4)CC2)c1 | 0 | 0 | 1 | -6 | 5641
CCCCCCC(=O)Nc1ccc(C(=O)N2CCCC2)cc1 | -3 | 0 | -6 | -4 | 11443
OCc1cc(Br)ccc1OCc1nc2ccccc2s1 | 6 | -3 | -9 | -22 | 3665
Cc1ccc(N(CC(=O)NCC2CCCO2)S(=O)(=O)c2ccc(Cl)cc2)cc1C (stereo not given) | -6 | -2 | -2 | 0 | 5621
